Measured values reported in PubChem BioAssay AID686979 (National Center for Advancing Translational Sciences (NCATS), 2013).
Hit rate of the full screen: of about 420,000 compounds, about 50,000 (12%) were called active. Where a call stands in place of a potency, no number is given. Not shown: some 26% with an inconclusive outcome. This is one part of a sample in which actives are shown more often than they occur. Calls follow the shape of the dose curve; as a rule, active = well fitted inhibition curve with a large enough effect; inconclusive = small, poorly fitted or top-dose-only effect; inactive = flat fitted curve, though single readings scatter.

assay: qHTS for Inhibitors of human tyrosyl-DNA phosphodiesterase 1 (TDP1): qHTS in cells in presence of CPT; details: chicken DT40 Tdp1-/-;hTDP1 cells + 20 nM CPT, ATP luminescence, 48 h; series mostly up to 46.2 µM; also: nearly all actives have a fitted effect of over 55% in size
Summary of the method: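 Chicken DT40 Tdp1-/- cells stably complemented with human TDP1 were seeded at 400 cells/well in medium containing 20 nM camptothecin, exposed to pin-transferred compounds, and grown at 37 °C for at least 48 hr. Viability was read as ATP luminescence.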
Potency is read from the fitted curve at half-maximal effect.

SMILES | Potency | activity change, negative = growth inhibition
COCc1cc(C)nc2sc(C(=O)NC3CCCCC3)c(N)c12 | inactive | 
O=C(NNC(=O)c1cc(S(=O)(=O)N2CCCCC2)ccc1Cl)c1ccccc1O | 23.1 µM (active) | 
Cc1ccc2nc(-c3ccc(C)c(NC(=O)Cc4ccccc4)c3)oc2c1 | inactive | 
Cc1cccc(-n2c(C)cc(/C=N/NC(N)=S)c2C)c1 | 10.3 µM (active) | 
COc1ccccc1NC(=O)C[n+]1ccccc1 | inactive | 
CCOC(=O)N1CCN(C(=O)c2cc3c(-c4ccc(Cl)cc4)nn(C)c3s2)CC1 | 16.4 µM (active) | 
Cn1c2ccccc2n2c(=O)c(=O)n(CC(=O)c3ccc(F)cc3)nc12 | inactive | 
CN(C)CCN1CCN(c2cc(-c3cccc(Cl)c3)nc3ccnn23)CC1 | inactive | 
Cc1ccc(C)c(N2CCN(CCCNC(=O)Nc3ccc(Cl)cc3)CC2)c1 | 7.31 µM (active) | 
CCOC1=C2[C@H]([C@H]3C(=O)N(c4ccccc4)C(=O)[C@H]3C1)[C@@H](c1ccccc1)N(S(=O)(=O)c1ccc(C)cc1)[C@H]2c1ccccc1 | inactive | 
O=C(c1cccc(Cl)c1)N1CCN(Cc2ccccc2)CC1 | inactive | 
CCc1ccc2ncc3c(-c4ccc(C)cc4)nn(CC(=O)NCc4ccccc4)c3c2c1 | inactive | 
COc1ccc(S(=O)(=O)NC(=O)C2(C)CCN2C(=O)c2ccccc2CCc2ccccc2)cc1 (stereo unspecified) | inactive | 
CCOP(=O)(OCC)C(Nc1ccc([N+](=O)[O-])cc1)c1ccc(Cl)cc1 (stereo unspecified) | inactive | 
COc1cccc(/C=N\Nc2nncc(-c3ccccc3)n2)c1 | inactive | 
O=C(CSc1nnc(-c2ccc([N+](=O)[O-])cc2)o1)Nc1ccccn1 | inactive | 
CCOC(=O)c1nnn(CC(=O)NC(=O)Nc2ccccc2F)c1C(=O)OCC | inactive | 
CCOc1cccc(C(=O)Nc2cnn(Cc3ccccc3)c2)c1 | inactive | 
CN(C)/C=C(\C#N)C(=O)c1cccnc1Oc1cccc(F)c1 | inactive | 
Cc1cccc(OCC(=O)Nc2ccc(C(=O)O)cc2NC(=O)COc2cccc(C)c2)c1 | inactive | 
CCc1nccn1CCC(=O)N1CCCC(N2CCN(c3ccccc3F)CC2)C1 (stereo unspecified) | inactive | 
O=C(Nc1cc2c3c(c1)CC(=O)N3CCC2)c1ccccc1F | inactive | 

SMILES | Potency | activity change, negative = growth inhibition
CC(C)(C)CN1C(=O)C(=O)NC[C@H]1Cc1cccc2ccccc12 | inactive | 
O=c1cc(Cl)c2ccccc2n1-c1ccccc1 | inactive | 
O=C(Cc1ccccc1)Nc1ccc(NC(=O)c2cccnc2)cc1 | inactive | 
CCOC(=O)C1CCCN(C(=O)c2ccc(CS(=O)(=O)c3ccc(Br)cc3)o2)C1 (stereo unspecified) | inactive | 
COc1ccc(OC)c(NC(=O)c2ccc3c(c2)C(=O)N(c2ccc(OC(C)=O)cc2)C3=O)c1 | inactive | 
COC(=O)[C@@H]1CC(O)CN1C(=O)C12CC3CC(CC(C3)C1)C2 (stereo partly specified) | inactive | 
O=C(CN(C(=O)c1nsc(Cl)c1Cl)c1cccc(F)c1)NC1CCCC1 | inactive | 
Cc1ccc(C2(C(F)(F)F)N=C3Sc4cc(C)cc(C)c4N3C(=O)N2)cc1 (stereo unspecified) | inactive | 
Cn1nnnc1SCC(=O)Nc1sccc1C(N)=O | inactive | 
c1ccc(C2=Nc3cccc4cccc(c34)N2)cc1 | 7.31 µM (active) | 
CN1CCN(c2ccc(NC(=O)c3ccc4c(c3)OCCO4)cc2Cl)CC1 | inactive | 
COc1ccc(CNC2CCCCC2)cc1 | inactive | 
O=S(=O)(NCCS(=O)(=O)N1CCN(c2ccccc2)CC1)c1ccc(Cl)cc1 | inactive | 
Cc1nnc(N/N=C/c2cccs2)[nH]c1=O | inactive | 
CCn1c(SCC(=O)N/N=C/c2ccccc2OCC(=O)O)nnc1-c1ccc(C(C)(C)C)cc1 | inactive | 
CC(=O)Nc1ccc(S(=O)(=O)NNC(=O)CCc2ccccc2)cc1 | inactive | 
N#Cc1nc(COc2ccc(Cl)cc2)oc1N1CCCC1 | inactive | 
Cc1cccc(N2C(=O)N3[C@H](c4ccc(F)cc4)[C@@H]4C(=O)N(C5CCCCC5)C(=O)[C@@H]4[C@]3(Cc3ccccc3)C2=O)c1 | inactive | 
CCc1c(C)nc(N2CCN(Cc3ccccc3)CC2)[nH]c1=O | inactive | 
COc1cc(/C=N\NC(=O)CNC(=O)c2cccc([N+](=O)[O-])c2)ccc1O | inactive | 
CC(=O)Nc1cc(C(=O)N2CCc3c(Cl)cccc3C2)cc2ncn(CCc3ccccn3)c12 |  | -10.1% [at 9.04 µM] (inactive)
CCn1c(SCC(=O)NC2=NCCS2)nnc1C(C)NC(=O)c1ccccc1F (stereo unspecified) | inactive | 

SMILES | Potency | activity change, negative = growth inhibition
O=C(OCC(=O)N1CCN(C(=O)c2ccco2)CC1)c1ccc(Cl)c(Cl)c1 | inactive | 
COc1cccc(CN(C)CC(=O)Nc2ccccc2C(=O)Nc2ccccc2)c1 | inactive | 
C=CCOc1ccc(Cl)cc1CNCCCN1CCOCC1 | inactive | 
COc1ccccc1NC(=O)C1=C(C)Nc2nc3ccccc3n2C1c1cccs1 (stereo unspecified) | 4.11 µM (active) | 
O=C(Nc1cc(C(F)(F)F)ccc1Cl)c1nc2ccccc2nc1N1CCCCC1 | inactive | 
O=C(Nc1cccc(C(F)(F)F)c1)c1ccc(N2CCNCC2)c([N+](=O)[O-])c1 | 14.6 µM (active) | 
Cc1ccc(Cn2c(C)c3cnn(CC(=O)NCc4ccccc4)c(=O)c3c2C)cc1 | 2.91 µM (active) | 
O=C(NCc1ccc2c(c1)OCO2)C(=O)NCC1OCCN1S(=O)(=O)c1ccc(F)cc1 (stereo unspecified) | inactive | 
CC(NCCc1ccc(S(N)(=O)=O)cc1)C(=O)NCc1ccccc1 (stereo unspecified) | inactive | 
CSc1ccc(CNCCN2CCOCC2)cc1 | inactive | 
Cn1c(C(=O)N2CCC(C(=O)N3CCN(c4ccccc4)CC3)CC2)cc2sccc21 | 13 µM (active) | 
O=C1OCCC1=COCCCCOC=C1CCOC1=O | inactive | 
Cc1nnc(NC(=O)CCCOc2ccccc2)s1 | inactive | 
CCOc1ncccc1C(=O)Nc1ccc2c(c1)OCCO2 | inactive | 
COc1cc2c(cc1OC)CC(=O)N(CCCN(C)C[C@H]1Cc3cc(OC)c(OC)cc31)CC2 | inactive | 
O=C(c1cc(COc2c(F)cccc2F)on1)N1CCSCC1 | inactive | 
O=C(OCc1ccc([N+](=O)[O-])cc1)c1ccccn1 | inactive | 
O=C(COC(=O)c1ccc(N2CCCC2=O)cc1)c1ccc(OC(F)F)cc1 | inactive | 
CC(=O)Nc1ccc(NC(=O)CC2CCCC2)cc1 | inactive | 
Cc1cc(CNC(=O)c2cccc([N+](=O)[O-])c2)c2ccccc2n1 | inactive | 
COc1ccc(OC)c(Cc2cnc3nc(N)nc(N)c3c2C)c1 | 0.259 µM (active) | 
COc1ccc(N2CCN(Cc3ccc(Br)s3)CC2)cc1 | inactive | 

SMILES | Potency | activity change, negative = growth inhibition
CCN1/C(=C/C(=S)Nc2ccccc2)Sc2ccccc21 | inactive | 
CC(=O)Nc1ccc(S(=O)(=O)N2CCC(C(=O)NC3CC3)CC2)cc1 | inactive | 
C/C(=N\N1CCN(Cc2ccc(C)cc2)CC1)c1ccco1 | inactive | 
Cc1ccc(-c2nc3ccc(Br)cn3c2Cc2ccccc2C(F)(F)F)cc1 | 16.4 µM (active) | 
COCc1cccc(-c2csc(C(O)c3ccc(F)cc3)n2)c1 (stereo unspecified) | 16.4 µM (active) | 
COc1ccc(NC(=O)Cn2cc(C(=O)c3ccncc3)c(=O)c3cc(C)ccc32)cc1Cl | inactive | 
CCOc1ccc(NC(=O)c2ccc(CSc3nnnn3C)cc2)cc1 | inactive | 
O=C(Nc1nnc(S(=O)(=O)N2CCCc3ccccc32)s1)c1cccc(F)c1 | 16.4 µM (active) | 
CCOC(=O)CSc1ncc(-c2cccc(Cl)c2)cn1 | inactive | 
Cn1c(CCN2CCN(c3ccccn3)CC2)nc2cc(NS(=O)(=O)c3ccc(F)cc3)ccc21 | 16.4 µM (active) | 
CN(c1ccccc1)c1nc(N)c([N+](=O)[O-])c(NCc2ccco2)n1 | inactive | 
Cc1c(CN2CCCC(C(=O)c3cccc(Cl)c3)C2)c(=O)n(-c2ccccc2)n1C (stereo unspecified) | inactive | 
O=C1C=C(c2ccccc2)CCC1 | inactive | 
O=C(c1ccco1)N1CCN(CCOc2ccccc2)CC1 | inactive | 
Nc1nc(O)c(CC(=O)O)s1 | inactive | 
O=C(Nc1cccc(Cl)c1)c1csnn1 | inactive | 
CCCC(=O)n1nc(NCc2ccc(OC)cc2)nc1NCc1ccc(OC)cc1 | inactive | 
O=C(c1ccc(F)cc1)C1CCN(Cc2cn[nH]c2-c2ccccc2)CC1 | inactive | 
O=C(C1CCCO1)N1CCN(C(=O)C23CC4CC(CC(C4)C2)C3)CC1 (stereo unspecified) | inactive | 
CN(Cc1ccccc1)C(=O)CCS(=O)(=O)c1cc(Br)cc2c1N(C(=O)C1CC1)CC2 | 13 µM (active) | 
COc1cc(C(F)(F)F)c(C(=O)N(C)c2ccc(Cl)cc2)cn1 | inactive | 
O=c1cc(CN2CCN(c3cccc(Cl)c3)CC2)c2cc3c(cc2o1)CCCC3 | inactive | 

SMILES | Potency | activity change, negative = growth inhibition
CCn1c(C(C)NC(=O)c2ccc(C)cc2)n[nH]c1=S (stereo unspecified) | inactive | 
Cc1cccc(NC(c2cccc(F)c2)c2ccc3ccc(C)nc3c2O)n1 (stereo unspecified) | 8.2 µM (active) | 
CCOCC(=O)Nc1sc2c(c1C(=O)OCC)CCCC2 | inactive | 
O=C(N/N=C/c1ccc([N+](=O)[O-])cc1)C(=O)N1CCCC1 | inactive | 
Cc1cccc(-n2c(Cc3cc(=O)[nH]c(=O)[nH]3)nnc2SCC(=O)Nc2cccc(C(F)(F)F)c2)c1 | inactive | 
CCn1c(COc2cccc(OC)c2)nnc1SCC(=O)N1CCOCC1 | inactive | 
O=C(COc1coc(CN2CCN(c3ccccc3F)CC2)cc1=O)N1CCc2ccccc21 | inactive | 
Cc1ccc(-n2ncc3c(=O)[nH]cnc32)c(C)c1 | inactive | 
CN(CCOc1ccccc1)C(=O)c1cc(-c2ccco2)nc2ccccc12 | 18.4 µM (active) | 
Nc1nonc1-n1nnc(C(=O)N/N=C/c2cc(Br)ccc2O)c1CSC1=NCCS1 | 5.8 µM (active) | 
O=C(c1ccco1)N1CCN(C(=O)C2CCCN(S(=O)(=O)c3cccc4nsnc34)C2)CC1 (stereo unspecified) | inactive | 
Cc1ccc(-c2nc3ccccn3c2Nc2c(C)cccc2C)o1 | 16.4 µM (active) | 
COC(=O)[C@@H]1C[C@H](NC(=O)c2ccccc2C(F)(F)F)CN1Cc1cccc(O)c1 |  | 9.61% [at 9.04 µM] (inactive)
CCOc1cc(CNCCN(C)C)c(Cl)cc1OCC(=O)NCCc1ccccc1 | inactive | 
CC1(C)C=Cc2c(ccc(C(=O)/C=C/c3ccccc3)c2O)O1 | 7.94 µM (active) | 
Cc1cccn2c(=O)nc(SCC(=O)NCc3ccccc3Cl)nc12 | inactive | 
O=C(NC1CCN(Cc2ccccc2)CC1)c1ccccc1F | inactive | 
Cc1ccc(NC(=O)COC(=O)CN2CCCCCC2=O)c(C)c1 | inactive | 
